The values that follow come from PubChem BioAssay (Tox21).

For assay [1], the target named is Cytochrome P450 2C19 (Homo sapiens) (UniProt P33261). Put plainly: Cytochrome P450 Family 2 Subfamily C Member 19 (CYP2C19) small molecule antagonists: luciferase reporter qHTS assay (AID 1671197). Further: nearly all actives have a fitted effect of over 65% in size. On activity change, negative = inhibition: series mostly up to about 120 µM. The gist of the method: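 Relative luminescence units recorded 20 min after the detection reagent stopped a 1 h, 37C CYP2C19 reaction on proluciferin substrate, which was started by NADPH regeneration following 10 min room-temperature compound preincubation; ketoconazole positive control.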
For orientation: Reporter assays use an easily measured gene product as a stand-in for the process of interest.

Assay [2] has as its target Cytochrome P450 2C9 (Homo sapiens) (UniProt P11712). Briefly: Cytochrome P450 Family 2 Subfamily C Member 9 (CYP2C9) small molecule antagonists: luciferase reporter qHTS assay (AID 1671198). Further: nearly all actives have a fitted effect of over 50% in size. On activity change, negative = inhibition: series mostly up to about 120 µM. The gist of the method:
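Enzyme-substrate mix preincubated with compound 10 min at room temperature; reaction started with NADPH regeneration solution, 1 h 37C. Luminescent luciferin product read after 20 min detection reagent.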

The target in assay [3] is Cytochrome P450 1A2 (Homo sapiens) (UniProt P05177). Briefly: Cytochrome P450 Family 1 Subfamily A Member 2 (CYP1A2) small molecule antagonists: luciferase reporter qHTS assay (AID 1671199). Further: nearly all actives have a fitted effect of over 50% in size. On activity change, negative = inhibition: series mostly up to about 120 µM. The gist of the method:
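P450-Glo CYP1A2 enzyme–proluciferin substrate mix with compound 10 min at room temperature, then NADPH regeneration 1 h at room temperature. Luciferin detection reagent added, luminescence read after 20 min; furafylline positive control.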

Assay [4] concerns the target Voltage-gated inwardly rectifying potassium channel KCNH2 (Homo sapiens) (UniProt Q12809). Briefly: Human Ether-a-go-go-Related Gene (hERG) channel small molecule antagonists: fluorescence cell-based qHTS assay (AID 1671200). Further: nearly all actives have a fitted effect of over 50% in size.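 On activity change, negative = inhibition: hERG-expressing U2OS cells given a thallium stimulus after FluxOR II dye loading; series mostly up to about 77 µM.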 The gist of the method:
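Measured: Tl+ flux via fluorescence (480/540 nm) in hERG-expressing U2OS cells after 1 h dye loading at room temperature.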
(Block of hERG is tested as a sign of cardiac risk.)

Assay [5] addresses Cytochrome P450 3A4 (Homo sapiens) (UniProt P08684). Briefly: Cytochrome P450 Family 3 Subfamily A Member 4 (CYP3A4) small molecule antagonists: luciferase reporter qHTS assay (AID 1671201). Further: nearly all actives have a fitted effect of over 50% in size. On activity change, negative = inhibition: series mostly up to about 120 µM. The gist of the method:
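Setup: enzyme-substrate mix, compound pin transfer, 10 min RT. Reaction: NADPH regeneration solution, 1 h RT. Readout: detection reagent stops turnover, luminescence measured after 20 min, expressed in relative luminescence units.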

Results filed as inconclusive are left out. Values without a mark were called inactive. Activity calls are given as the source filed them. The call rests on the fitted dose curve; in most records, active means well fitted curve in the direction sought with a large enough effect in the repeat runs; inconclusive means weak or mixed curves; inactive means no such curve, though single readings can be large; an effect the other way counts as inactive or inconclusive.
On the % scale 0 is the no-effect control and ±100 the full control effect; potency means the concentration at half of the fitted maximal effect.

Chain of Cytochrome P450 1A2 (Homo sapiens) (P05177 whole entry, looked up): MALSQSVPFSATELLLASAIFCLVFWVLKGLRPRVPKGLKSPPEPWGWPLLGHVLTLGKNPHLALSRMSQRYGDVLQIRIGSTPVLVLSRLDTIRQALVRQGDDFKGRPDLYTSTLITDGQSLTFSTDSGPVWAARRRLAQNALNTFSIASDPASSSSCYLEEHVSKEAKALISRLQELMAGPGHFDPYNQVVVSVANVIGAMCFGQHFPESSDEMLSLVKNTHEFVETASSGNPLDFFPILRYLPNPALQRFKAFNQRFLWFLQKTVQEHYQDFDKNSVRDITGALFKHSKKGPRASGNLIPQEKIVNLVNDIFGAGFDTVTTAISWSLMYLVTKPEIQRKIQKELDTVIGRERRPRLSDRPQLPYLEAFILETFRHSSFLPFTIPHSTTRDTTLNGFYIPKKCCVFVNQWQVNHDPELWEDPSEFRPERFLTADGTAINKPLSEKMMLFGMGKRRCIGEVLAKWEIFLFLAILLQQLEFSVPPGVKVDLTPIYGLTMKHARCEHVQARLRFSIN
Chain of Cytochrome P450 3A4 (Homo sapiens) (P08684 whole entry, looked up): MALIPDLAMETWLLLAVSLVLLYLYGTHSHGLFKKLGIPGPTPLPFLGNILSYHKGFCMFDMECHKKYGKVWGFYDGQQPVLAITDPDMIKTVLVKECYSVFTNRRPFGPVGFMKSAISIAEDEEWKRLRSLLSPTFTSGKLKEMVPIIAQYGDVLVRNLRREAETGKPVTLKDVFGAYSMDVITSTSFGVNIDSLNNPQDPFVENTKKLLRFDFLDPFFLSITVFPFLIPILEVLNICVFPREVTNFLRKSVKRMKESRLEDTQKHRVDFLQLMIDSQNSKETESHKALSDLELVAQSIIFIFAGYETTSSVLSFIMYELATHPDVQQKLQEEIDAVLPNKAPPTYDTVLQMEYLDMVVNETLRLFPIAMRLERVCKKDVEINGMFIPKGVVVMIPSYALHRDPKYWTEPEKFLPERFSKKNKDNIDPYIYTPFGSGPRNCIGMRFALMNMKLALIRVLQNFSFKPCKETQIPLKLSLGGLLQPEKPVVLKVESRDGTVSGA
Chain of Cytochrome P450 2C19 (Homo sapiens) (P33261 whole entry, looked up): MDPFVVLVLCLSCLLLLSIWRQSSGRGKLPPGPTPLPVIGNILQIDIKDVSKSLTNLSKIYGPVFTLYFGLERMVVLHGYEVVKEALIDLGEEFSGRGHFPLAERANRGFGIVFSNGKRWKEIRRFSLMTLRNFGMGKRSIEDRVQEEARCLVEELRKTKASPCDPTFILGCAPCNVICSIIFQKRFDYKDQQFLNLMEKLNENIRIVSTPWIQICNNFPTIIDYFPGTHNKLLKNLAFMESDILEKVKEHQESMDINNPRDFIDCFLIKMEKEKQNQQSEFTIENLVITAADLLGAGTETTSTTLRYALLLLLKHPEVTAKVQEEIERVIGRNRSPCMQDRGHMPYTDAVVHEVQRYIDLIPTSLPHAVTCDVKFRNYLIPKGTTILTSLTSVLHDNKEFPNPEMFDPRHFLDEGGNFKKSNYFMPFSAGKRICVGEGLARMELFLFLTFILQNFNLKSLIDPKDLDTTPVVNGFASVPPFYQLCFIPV
Chain of Voltage-gated inwardly rectifying potassium channel KCNH2 (Homo sapiens) (Q12809 whole entry, looked up): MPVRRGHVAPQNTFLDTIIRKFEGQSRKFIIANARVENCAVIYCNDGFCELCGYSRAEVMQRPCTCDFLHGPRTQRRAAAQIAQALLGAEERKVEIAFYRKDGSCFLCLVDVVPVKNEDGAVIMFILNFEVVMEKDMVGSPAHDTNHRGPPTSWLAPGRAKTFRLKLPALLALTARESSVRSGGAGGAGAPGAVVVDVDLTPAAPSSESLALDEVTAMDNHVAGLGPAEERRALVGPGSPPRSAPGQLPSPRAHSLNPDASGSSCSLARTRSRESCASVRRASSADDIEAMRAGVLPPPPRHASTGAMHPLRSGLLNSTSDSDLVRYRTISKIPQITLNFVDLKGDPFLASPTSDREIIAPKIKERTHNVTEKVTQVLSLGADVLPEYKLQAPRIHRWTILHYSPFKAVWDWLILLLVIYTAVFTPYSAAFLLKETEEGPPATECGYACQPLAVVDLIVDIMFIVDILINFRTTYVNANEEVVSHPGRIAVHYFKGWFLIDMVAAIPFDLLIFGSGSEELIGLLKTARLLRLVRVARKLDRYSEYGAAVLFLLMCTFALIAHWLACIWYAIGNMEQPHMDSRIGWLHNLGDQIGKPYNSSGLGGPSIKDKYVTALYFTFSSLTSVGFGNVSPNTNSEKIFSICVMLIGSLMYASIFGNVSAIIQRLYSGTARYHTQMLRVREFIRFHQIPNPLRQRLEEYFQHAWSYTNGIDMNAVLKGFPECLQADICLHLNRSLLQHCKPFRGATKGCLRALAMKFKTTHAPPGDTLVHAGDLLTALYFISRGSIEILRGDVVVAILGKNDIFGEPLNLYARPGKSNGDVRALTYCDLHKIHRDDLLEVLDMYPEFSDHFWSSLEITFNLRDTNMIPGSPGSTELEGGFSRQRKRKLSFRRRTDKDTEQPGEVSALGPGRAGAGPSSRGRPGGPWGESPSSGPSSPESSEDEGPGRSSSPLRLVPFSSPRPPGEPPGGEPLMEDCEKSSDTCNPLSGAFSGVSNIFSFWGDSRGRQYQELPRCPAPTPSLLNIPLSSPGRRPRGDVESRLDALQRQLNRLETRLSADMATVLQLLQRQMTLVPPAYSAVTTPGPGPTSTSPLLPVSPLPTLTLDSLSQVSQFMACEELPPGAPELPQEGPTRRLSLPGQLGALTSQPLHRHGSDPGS
Chain of Cytochrome P450 2C9 (Homo sapiens) (P11712 whole entry, looked up): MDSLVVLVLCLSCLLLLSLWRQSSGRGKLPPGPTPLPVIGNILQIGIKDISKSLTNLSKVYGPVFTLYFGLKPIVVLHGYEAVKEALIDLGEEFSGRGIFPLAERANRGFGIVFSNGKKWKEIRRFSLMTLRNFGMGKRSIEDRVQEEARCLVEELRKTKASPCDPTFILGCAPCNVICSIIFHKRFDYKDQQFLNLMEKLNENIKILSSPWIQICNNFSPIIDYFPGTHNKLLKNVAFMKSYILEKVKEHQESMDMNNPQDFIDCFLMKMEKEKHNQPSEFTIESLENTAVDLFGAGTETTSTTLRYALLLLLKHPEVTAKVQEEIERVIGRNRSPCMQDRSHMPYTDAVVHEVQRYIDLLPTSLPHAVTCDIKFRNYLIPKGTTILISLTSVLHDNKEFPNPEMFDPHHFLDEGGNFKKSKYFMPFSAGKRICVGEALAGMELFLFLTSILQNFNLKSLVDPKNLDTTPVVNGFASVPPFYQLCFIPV

As for `CCCCC(CC)COC(=O)CCCCCCCCC(=O)OCC(CC)CCCC` (centres undefined), the Potency entry in assay [1], in assay [2], in assay [4] and in assay [5] was “inactive” throughout. Further, the Potency in assay [3] was 39.9 µM (active).

Take `O=[N+]([O-])c1ccc(NCCO)c(OCCO)c1`: the Potency result in assay [1], in assay [2], in assay [4] and in assay [5] was “inactive” in each case. In assay [3], the Potency was 17.9 µM (active).

Take `CN(C)CCN(Cc1ccsc1)c1ccccn1`: the Potency entry in assay [1], in assay [2], in assay [3], in assay [4] and in assay [5] was “inactive” each time.

Consider `Cc1ccccc1S(=O)(=O)O`, for which the Potency entry in assay [1], in assay [2], in assay [3], in assay [4] and in assay [5] was “inactive” throughout.

Take `CCc1cc(C2=C(C(=O)O)N(c3ccccc3C(F)(F)F)S(=O)(=O)c3ccccc32)cc2c1OCO2`: the Potency in assay [1] is 78.7 µM (active); in assay [2], 11.1 µM (active); in assay [5], 2.79 µM (active). Also, the Potency entry in assay [3] and in assay [4] was “inactive” each time.

Regarding `CC(C)CC(=O)C1C(=O)c2ccccc2C1=O`, the results for the Potency in assay [1], in assay [2] and in assay [3] were 39.9 µM (active), 17.8 µM (active) and 35.6 µM (active), respectively. The Potency entry in assay [4] and in assay [5] was “inactive” in each case.

Turning to `Cc1[nH]c(C)c(Cl)c(=O)c1Cl`, the Potency result in assay [1] and in assay [3] was “inactive” in each case. Moreover, the figures for the activity change, negative = inhibition in assay [2], in assay [4] and in assay [5] were 23.2% [at 23.6 µM], -0.502% [at 15.8 µM] and 19.3% [at 23.6 µM], respectively.

Consider `CCCCC`, for which the Potency result in assay [1], in assay [2], in assay [4] and in assay [5] was “inactive” throughout. Also, in assay [3], the Potency was 78.4 µM (active).

In the case of `C=CCOC(=O)CCC1CCCCC1`, the Potency result in assay [1], in assay [2], in assay [3], in assay [4] and in assay [5] was “inactive” in each case.

Regarding `COc1cc2nc(N(C)CCCNC(=O)C3CCCO3)nc(N)c2cc1OC` (centres undefined), the Potency entry in assay [1], in assay [2], in assay [3], in assay [4] and in assay [5] was “inactive” in each case.

On to `Cc1ccc(N=Nc2c(O)c(C(=O)O)cc3ccccc23)c(S(=O)(=O)O)c1`, for which the Potency result in assay [1], in assay [3], in assay [4] and in assay [5] was “inactive” each time. The Potency in assay [2] is 34.5 µM (active).

Consider `CC(COCCO)OCCO` (centres undefined), for which the Potency entry in assay [1], in assay [2], in assay [3], in assay [4] and in assay [5] was “inactive” throughout.

For the compound `CC(C)(C)Cl`, the Potency result in assay [1], in assay [2], in assay [3], in assay [4] and in assay [5] was “inactive” each time.

In the case of `CCOC(=O)NCCOc1ccc(Oc2ccccc2)cc1`, the Potency is 6.33 µM (active) in assay [1], 20 µM (active) in assay [2], 11.2 µM (active) in assay [3] and 43.6 µM (active) in assay [4]. The Potency result in assay [5] is “inactive”.

As for `CCO[Si](CCCCl)(OCC)OCC`, the Potency was 31.4 µM (active) in assay [1], 35.3 µM (active) in assay [2] and 3.53 µM (active) in assay [5]. Moreover, the Potency result in assay [3] and in assay [4] was “inactive” throughout.

Turning to `NC(N)=NCCC[C@H](N)C(=O)O`, the activity change, negative = inhibition in assay [1] was 24.2% [at 10.5 µM]; in assay [2], 10.6% [at 10.5 µM]; in assay [3] it was 1.33% [at 10.5 µM]; in assay [4], 5.88% [at 6.97 µM]; in assay [5], 0.752% [at 10.5 µM].

With `CC[N+]1(CC)CCC(=C(c2ccccc2)c2ccccc2)C1C` (centres undefined), the Potency result in assay [1], in assay [2], in assay [3] and in assay [5] was “inactive” each time.

As to `O=C1CCC(=O)O1`, the Potency result in assay [1], in assay [2], in assay [3], in assay [4] and in assay [5] was “inactive” throughout.

As for `CN(C)c1ccc(C(c2ccccc2)c2ccc(N(C)C)cc2)cc1`, the Potency in assay [1] was 1.59 µM (active); in assay [2] it was 1.42 µM (active); in assay [3], 14.2 µM (active); in assay [5], 4.48 µM (active). In addition, the Potency result in assay [4] was “inactive”.

For `C=CCOc1ccccc1OCC(O)CNC(C)C` (centres undefined), the Potency result in assay [1], in assay [2], in assay [4] and in assay [5] was “inactive” in each case. For the same compound, the Potency in assay [3] is 10.2 µM (active).

Regarding `CC1OC(=O)C(C)OC1=O` (centres undefined), the Potency result in assay [1], in assay [2], in assay [3], in assay [4] and in assay [5] was “inactive” throughout.
